# Bioassay records as filed in PubChem BioAssay.
# ELG1 genotox: inducers of genotoxicity in HEK293T ELG1-luciferase cells | Potency, µM (titrated, usually from 46 µM), for the others: at the highest dose activity change, positive = activation, hits mostly activators | HEK293T ELG1-luciferase reporter, luminescence, 16 h | 330,000 tested, 1.3% active | AID 504466; further: % of control where 0% means no effect; nearly all actives have a fitted effect of over 60% in size
#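 Reporter readout depends on ELG1 protein level, which increases with genetic stress. After 16 hr compound exposure at 37 °C, luciferase activity was quantified using ONE-Glo.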
# NPC1 prom act: NPC1 promoter activation. Huh7 NPC1 promoter luciferase reporter, 24 h. Potency, µM (top dose mostly 9.22 µM), for inactives: top-dose activation, hits mostly activators. 320,000 tested, 2.4% active; further: % of control where 0% means no effect; nearly all actives have a fitted effect of over 60% in size
#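 Luciferase expression driven by the NPC1 promoter was measured in stably transfected Huh7 cells after a 24 h compound incubation, using a luciferase reagent and a luminescence read.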
# Rab9 promoter act: activators of Rab9 promoter. Huh7 Rab9 promoter-luciferase reporter, luminescence, 24 h. Potency, µM (series often up to 9.22 µM), for the others: top-dose activation, negative = inhibition, hits mostly activators. 320,000 tested, 2.8% active. AID 485297; further: % of control where 0% means no effect; nearly all actives have a fitted effect of over 60% in size
#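 Quantitative HTS format; Huh7 Rab9-luciferase reporter cells (1500/well) receive compound 2 h post-plating, incubate 24 h at 37 °C, then get luciferase reagent for 10 min before luminescence reading.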
# SMN2 splice up: increases expression of the SMN2 splice variant; AID 1458; 210,000 tested, 2.8% active; HEK293 SMN2-luciferase splicing reporter, luminescence, 30-36 h; Potency, µM (series often up to 46.1 µM), without a hit: at the top dose activity change, positive = activation, actives largely listed as activators; further: % of control where 0% means no effect; nearly all actives have a fitted effect of over 55% in size
#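 HEK293 cells carry an SMN2 […]–luciferase reporter in which exon 7 inclusion puts luciferase in frame. Cells were plated 10-12 h before compound addition, then incubated 30-36 h at 37C. ONE-Glo luminescence was read; sodium butyrate at 4.5 mM final served as control.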
# FLuc counter: inhibits or activates purified firefly luciferase, miR-21 counter-screen. 360,000 tested, 6.9% active. AID 588342. Potency, µM (series often up to 57.5 µM), inactives show at the top dose activity change, negative = inhibition, most hits filed as inhibitors. P08659. purified FLuc, Km substrates, luminescence inhibition;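 further: plate controls were vehicle for no effect and reference inhibitor for full effect; nearly all actives have a fitted effect of over 55% in size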
# Target sequence (P08659 whole entry, looked up): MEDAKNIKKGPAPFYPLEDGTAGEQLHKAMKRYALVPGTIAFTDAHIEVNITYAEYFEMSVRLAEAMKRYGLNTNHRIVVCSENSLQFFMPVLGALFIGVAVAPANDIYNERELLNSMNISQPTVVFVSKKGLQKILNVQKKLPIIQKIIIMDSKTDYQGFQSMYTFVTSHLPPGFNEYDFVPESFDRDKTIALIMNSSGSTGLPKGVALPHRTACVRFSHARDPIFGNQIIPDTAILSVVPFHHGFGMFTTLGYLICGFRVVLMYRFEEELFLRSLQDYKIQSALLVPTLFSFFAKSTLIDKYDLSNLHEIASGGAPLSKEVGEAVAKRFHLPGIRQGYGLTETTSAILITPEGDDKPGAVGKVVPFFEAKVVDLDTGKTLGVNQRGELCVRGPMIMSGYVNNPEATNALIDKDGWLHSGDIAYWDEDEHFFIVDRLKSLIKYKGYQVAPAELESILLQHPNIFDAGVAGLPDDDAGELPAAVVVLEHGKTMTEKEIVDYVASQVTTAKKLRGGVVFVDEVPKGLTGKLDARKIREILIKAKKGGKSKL
#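 Biochemical qHTS of compounds, final roughly 60 µM downward over six points, against 10 nM purified firefly luciferase using Km concentrations of substrates (10 uM D-luciferin, 10 uM ATP) in Tris acetate pH 7.5 buffer; luminescence output.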
# KinaseGlo FLuc: counter-screen: inhibitors of Kinase-Glo firefly luciferase. Q27757. Kinase-Glo luciferase, ATP luminescence, 8 min. Potency, µM (highest dose often 38.3 µM), inactives show at the top dose activity change, negative = inhibition, actives largely listed as inhibitors. 200,000 tested, 0.28% active; further: on the % scale 0 is the no-effect control and ±100 the full control effect; nearly all actives have a fitted effect of over 60% in size
#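 Compound is pinned into ATP-containing buffer (10 uM ATP, imidazole pH 7.2, 7 mM MgCl2). Kinase-Glo luciferase reagent is then added. Light output is recorded following an 8-min room-temperature incubation.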
# Starred values were filed as active, the others as inactive; ? = inconclusive; / = no result given; [ ] = another dose, or the depositor's remark. Only some compounds are listed: those with a hit (about 7.3% of all), similar ones and a draw of the others. The call rests on the fitted dose curve; in most records, active means well fitted curve in the direction sought with a large enough effect; inconclusive means small, poorly fitted or top-dose-only effect, or another doubt; inactive means no such curve, though single readings can be large; an effect the other way counts as inactive or inconclusive. Potency means the concentration at half of the fitted maximal effect.
SMILES,ELG1 genotox,NPC1 prom act,Rab9 promoter act,SMN2 splice up,FLuc counter,KinaseGlo FLuc
O=C(NCc1ccccc1)C(=O)Nc1cccc(C(=O)O)c1,-5.0%,0.0891µM*,0.316µM*,/,0.675µM*,/
CN(C)C(=O)CCc1ccc2c3c([nH]c2c1)[C@]1(CCC2CCCC2)[C@@H](C(=O)N2CCOCC2)C[C@H](CC(=O)NCC24CC5CC(CC(C5)C2)C4)C(=O)N1CC3,-7.2%,/,/,/,/,/
COc1ccccc1-c1cc(C(=O)NCc2cccs2)no1,5.7%,13.0%,-4.6%,-2.8%,19µM*,-1.6%
CCOC(=O)c1cc(C(C)=O)c(=O)n(C)c1N,-1.2%,12.6%,3.0%,-5.6%,2.1%,-4.0%
NC(=O)COc1ccc(NC(=O)OCc2ccccc2)cc1,?,19.8%,16.7%,20.8%,12µM*,0.1%
CC(C)c1ccc2c(c1)C1(NN=C(c3ccccc3)S1)C(=O)N2 (stereo not drawn),19.1%,-6.0%,-0.8%,-70.9%,16.9µM*,-7.1%
N#C/C(=C/c1ccc(CNC(=O)C(=O)Nc2cc(Cl)cc(Cl)c2)o1)C(=O)NCc1cccnc1,16.4%,-5.3%,-13.0%,-10.0%,0.8%,-2.2%
CCCC(=O)NCCc1cc2ccc(C)c(C)c2[nH]c1=O,?,0.5%,-0.6%,18.6%,2.7%,0.8%
COc1ccc(Cc2nc3ccc(C(=O)NCc4cc(C)no4)cc3o2)cc1,16.4µM*,3.98µM*,3.55µM*,/,13.5µM*,/
Cn1c2ccccc2c(=O)c2ccc(C#CC3(N)CCCCC3)cc21,7.3µM*,3.98µM*,2µM*,/,6.75µM*,/
O=C(Nc1ccc(NC(=O)C2CC2)cn1)c1ccccc1,?,0.316µM*,0.355µM*,/,2.69µM*,/
O=C(COC(=O)c1ccco1)Nc1nc2c(F)c(F)c(F)cc2s1,0.0%,2.0%,-3.6%,/,0.7%,/
Cn1c(NCc2ccccc2O)nc2ccccc21,?,3.98µM*,2.82µM*,?,21.3µM*,-3.5%
CCOC(=O)c1sc(=NC(=O)C2CC2)n(C)c1C,6.6%,-1.0%,3.3%,-2.9%,2.7%,1.4%
COc1ccc(NS(=O)(=O)c2cc(NC(=O)Cn3cnc4c3c(=O)n(C)c(=O)n4C)ccc2C)cc1,-1.5%,-0.8%,-0.1%,3.7%,-2.2%,-2.5%
COc1ccc(NC(=O)C2C(c3ccccc3)C2(Cl)Cl)c(OC)c1 (stereo not drawn),-0.7%,0.7%,1.7%,/,3.6%,/
Cc1ccc(OCC(=O)c2ccc3c(c2)CCCC3)cc1C,?,0.562µM*,1.12µM*,22.3%,9.53µM*,0.2%
O=S(=O)(Nc1cccc(-c2ccc(N3CCCCCC3)nn2)c1)c1ccccc1F,?,16.3%,?,/,19µM*,/
Cc1cccc(-c2nc(N)nc(N)n2)c1,?,20.6%,?,/,?,/
CCC(C)(C)NC(=O)CCCSc1nc2ccccc2s1,12.2%,?,?,?,23.9µM*,-2.4%
CC1CCC(NC(=O)CCS(=O)(=O)c2ccc3c(c2)CC(C)N3C(=O)C2CC2)CC1 (stereo not drawn),0.1%,-0.9%,0.0%,/,-1.2%,/
CCC1S/C(=N/C(=O)NC2CCCCC2)NC1=O (stereo not drawn),?,?,?,11.2µM*,?,-5.4%
CC(C)(C)c1ccc(C(=O)NNC(=O)c2ccncc2)cc1,2.6%,9.3%,11.0%,/,19µM*,/
CN=C(Nc1cc(C)nn1-c1ccccc1)c1ccccc1F,-1.6%,1.5%,-3.6%,-4.0%,2.3%,11.2%
Nc1cc(-c2nc3ncccc3o2)ccc1Cl,?,?,3.98µM*,10µM*,19µM*,-15.8%
SMILES,ELG1 genotox,NPC1 prom act,Rab9 promoter act,SMN2 splice up,FLuc counter,KinaseGlo FLuc
COC(=O)CS(=O)(=O)c1cc([N+](=O)[O-])ccc1NC(=O)OC,2.1%,-2.2%,-0.8%,5.7%,-4.6%,0.6%
CCCOC1CCCN(C(=O)c2cc(COc3c(F)cccc3F)on2)C1 (stereo not drawn),?,2.82µM*,2.24µM*,/,12µM*,/
COc1ccc(/C=C/C(=O)Nc2cccc(S(=O)(=O)NC3=NCCCCC3)c2)c(OC)c1,-6.6%,3.5%,1.9%,/,6.01µM*,/
COc1ccc(C(=O)CN2C(=O)c3ccccc3C2=O)c(OC)c1,?,23.6%,?,/,15.1µM*,/
Cc1ccc(S(=O)(=O)N2CCN(C(=O)COC(=O)c3cccc(Cl)c3)CC2)c(C)c1,-2.0%,0.2%,-2.8%,/,-1.1%,/
CCc1cc(=O)oc2cc(C)c3c(C)coc3c12,-1.3%,-0.5%,0.4%,2.1%,0.4%,1.7%
CCc1ccc(C(=O)Nc2ccc(C)c(NS(C)(=O)=O)c2)cc1,1.2%,?,12.5%,/,12µM*,/
COc1ccc(CCNC(=O)Cc2c(C)c3cc(OC)c(OC)cc3oc2=O)cc1,/,/,/,4.6%,-0.4%,/
CSc1nc(/C=C2\C=Nc3ccccc32)c(O)n1C,13.4%,0.2%,15.2%,?,13.5µM*,?
Nc1cccc(-c2cn3cccnc3n2)c1,2.0%,4.8%,24.9%,7.5%,-18.8%,-2.1%
CCOC(=O)c1c(C)[nH]c(C=Nc2ccc(OC)cc2)c1O,?,3.98µM*,2.24µM*,11.2µM*,21.3µM*,-1.9%
CCOC(=O)c1cccc(NC(=O)CCc2c(C)nc3cc(-c4ccc(Cl)cc4)nn3c2C)c1,/,/,/,-21.0%,12µM*,/
O=C(Nc1cccnc1Cl)c1cc(-c2ccc(O)cc2)on1,?,-3.3%,24.6%,/,?,/
OCC(O)/C=N/Nc1nc2ccccc2s1 (stereo not drawn),-5.6%,16.4%,13.3%,?,-8.5%,1.8%
O=C(Nc1ccccc1)c1ccc(NCC2CCCO2)c([N+](=O)[O-])c1 (stereo not drawn),13.8%,?,?,17.8µM*,?,-1.4%
O=C(NCC(=O)N(Cc1ccco1)C(C(=O)NC1CCCCC1)c1ccncc1)c1cccs1 (stereo not drawn),-2.9%,-2.6%,-2.4%,/,-0.5%,/
COc1cc(-c2noc(C)c2C#CC2(N)CCCCC2)cc(OC)c1OC,4.8%,1.1%,4.2%,/,1.4%,/
O=C(O)/C=C/C(=O)Nc1nccs1,-0.4%,-2.7%,2.2%,/,4.9%,/
O=S(=O)(c1ccc(F)cc1)N1CCN(c2ccc(F)cc2)CC1,-11.9%,1.6%,-2.4%,/,0.8%,/
O=C(/C=C/c1ccc2c(c1)OCO2)Nc1nncs1,?,2.24µM*,2µM*,/,2.13µM*,/
Cc1ccc2[nH]c3c(NCc4ccco4)ncnc3c2c1,8.3%,1.0%,4.3%,-62.6%,13.5µM*,-4.1%
CCOc1ccc(-c2cc(C(=O)NCCCN3CCOCC3)c3ccccc3n2)cc1,2.2%,14.6%,1.0%,/,8.49µM*,/
CSc1cccc(NC(=O)CN(C2CCCCC2)S(C)(=O)=O)c1,-2.6%,-3.2%,2.3%,2.2%,5.8%,2.2%
O=C(CCc1nnc(-c2ccccc2)o1)NC1CCCCC1,?,29.7%,?,/,16.9µM*,1.5%
COc1ccc(-c2coc3c(O)c(OC)ccc3c2=O)cc1,/,/,/,1.58µM*,/,-12.1%
COc1ccc(Cc2nc3ccc(C(=O)NCCc4ccccc4)cc3o2)cc1,/,/,/,/,3.8%,/
NS(=O)(=O)c1ccc(-c2ccc(/C=N/NC(=O)c3ccccc3O)o2)cc1,-4.1%,-2.3%,-3.3%,/,6.75µM*,/
